From PubChem BioAssay (Tox21) come the findings set out here.

Test [1] concerns the target Peroxisome proliferator-activated receptor delta (Homo sapiens) (UniProt Q03181). In words: qHTS assay to identify small molecule agonists of the peroxisome proliferator-activated receptor delta (PPARd) signaling pathway (AID 743212; calls by dose curve;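 also: HEK293H cells with PPARd UAS beta-lactamase reporter GeneBLAzer system; % is scaled to controls: 0 for no effect and ±100 for the full control effect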). The method, boiled down:
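Beta-lactamase reporter read by fluorescence (LiveBLAzer B/G FRET, 2 h, room temperature). Test agents, in DMSO, incubated at 37 C with PPARd-bla HEK293H cells.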
A general note: Quantitative high-throughput screening tests each substance at several concentrations.

Test [2] can be described thus: qHTS assay to identify small molecule antagonists of the peroxisome proliferator-activated receptor delta (PPARd) signaling pathway - cell viability counter screen (AID 743213). Also: nearly all actives have a fitted effect of over 50% in size. Also: potency is read from the fitted curve at half-maximal effect. The essentials: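 Agonist-stimulated (L165041, 300 nM final) HEK293H PPARd UAS-bla cells are exposed to compounds for 17 h at 37 C, and ATP-based luminescence (CellTiter-Glo) from the same wells reports cytotoxicity.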

Test [3] in a line: qHTS assay to identify small molecule antagonists of the farnesoid-X-receptor (FXR) signaling pathway - cell viability counter screen (AID 743221; active = well fitted cell-killing curve with a large enough effect in the repeat runs, not every such curve was filed as active; also: nearly all actives have a fitted effect of over 50% in size; also: potency is read from the fitted curve at half-maximal effect). The method, boiled down: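 Luminescence from CellTiter-Glo measures cytotoxicity in GeneBLAzer FXR-UAS-bla HEK 293T cells. Cells were exposed to compounds with 50 uM chenodeoxycholic acid (final) for 16 h at 37 C, in wells also used for the reporter readout.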

Test [4] in a line: qHTS assay to identify small molecule agonists of the NFkB signaling pathway - cell viability counter screen (AID 1159515; calls by dose curve; also: nearly all actives have a fitted effect of over 55% in size; also: potency is read from the fitted curve at half-maximal effect). The essentials:
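Read by CellTiter-Glo luminescence (30 min, room temperature) in the wells also used for the beta-lactamase FRET read. ME-180 NFkB-bla cells at 2,000 per well were plated overnight, then exposed to compound for 5 hr at 37 C.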

A short description of test [5]: qHTS assay to identify small molecule agonists of the AP-1 signaling pathway - cell viability counter screen (AID 1159525; calls by dose curve; also: nearly all actives have a fitted effect of over 55% in size; also: potency is read from the fitted curve at half-maximal effect). The method, boiled down: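 Each titration point was normalised to DMSO and tetra n-octyl ammonium bromide controls. The read was Cell Titer Glo luminescence after 30 min at RT, following 5 h compound exposure of ME-180 AP-1-bla cells at 37 °C.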

Test [6] can be described thus: qHTS assay to identify small molecule agonists of the RXR signaling pathway - cell viability counter screen (AID 1159529). Also: nearly all actives have a fitted effect of over 50% in size. Also: potency is read from the fitted curve at half-maximal effect. The method, boiled down: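 HEK 293T RXRa-bla cells, 2% CS-FBS; 5 h settle; cpd 16 h 37 C, 5% CO2; CellTiter-Glo 30 min RT, luminescence. Tetraoctyl ammonium bromide as positive control.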
A short description of test [7]: qHTS assay to identify small molecule antagonists of the vitamin D receptor (VDR) signaling pathway - cell viability counter screen (AID 743225). Also: nearly all actives have a fitted effect of over 50% in size. Also: potency is read from the fitted curve at half-maximal effect. The essentials:
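Read-out: CellTiter-Glo luminescence measured 30 min after reagent addition at room temperature. Cells were VDR-bla HEK 293T exposed 16 h at 37C, 5% CO2, to compound with 3 nM final calcitriol agonist.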

Test [8] can be described thus: qHTS assay to identify small molecule agonists of the endoplasmic reticulum stress response signaling pathway (AID 1159516; active = well fitted activation curve with a large enough effect in the signal ratio in the repeat runs, not every such curve was filed as active; the % refers to the signal ratio; also: % is scaled to controls: 0 for no effect and ±100 for the full control effect). The essentials: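 Ratiometric FRET readout (405 nm excitation; 460 and 530 nm emission) of a beta-lactamase gene driven by the ER stress response element, after 2 hr substrate loading. HeLa ESRE-bla cells were seeded overnight and treated with compounds for only 5 hr at 37 C.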

Test [9] in a line: qHTS assay to identify small molecule antagonists of the retinoid-related orphan receptor gamma (ROR-gamma) signaling pathway - cell viability counter screen (AID 1159520). Also: nearly all actives have a fitted effect of over 50% in size. Also: potency is read from the fitted curve at half-maximal effect. The method, boiled down: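 Tet-on ROR gamma CHO cells (1,000/well) were plated 4 hr, given compounds in DMSO for 2 hr at 37 C, then induced with 1 uM final doxycycline for 16 hr. Viability was read as ATP by CellTiter-Glo luminescence after 30 min.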

A short description of test [10]: qHTS assay to identify small molecule agonists of the AP-1 signaling pathway (AID 1159526; calls by dose curve; also: % is scaled to controls: 0 for no effect and ±100 for the full control effect).
Test [11] has as its target Bile acid receptor (Homo sapiens) (UniProt Q96RI1). Nature of the test: qHTS assay to identify small molecule antagonists of the farnesoid-X-receptor (FXR) signaling pathway (AID 743217; active = well fitted inhibition curve with a large enough effect in the signal ratio in the repeat runs, not every such curve was filed as active; the % refers to the signal ratio; also: % is scaled to controls: 0 for no effect and ±100 for the full control effect). The method, boiled down:
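Antagonist mode: chenodeoxycholic acid at 50 uM final stimulates a UAS-driven beta-lactamase reporter in HEK 293T FXR-bla cells during 16 h, 37C compound exposure. Read-out is FRET substrate fluorescence after 2 h at room temperature.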

Test [12] is described as follows: qHTS assay to identify small molecule agonists of the farnesoid-X-receptor (FXR) signaling pathway - cell viability counter screen (AID 743218). Also: nearly all actives have a fitted effect of over 45% in size. Also: potency is read from the fitted curve at half-maximal effect. The method, boiled down:
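Viability counter screen in the same wells: CellTiter-Glo luminescence, 30 min room-temperature incubation, measured after the beta-lactamase read. Cells were GeneBLAzer FXR-UAS-bla HEK 293T, compound-treated 16 h at 37C.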

In test [13] the target is Bile acid receptor (Homo sapiens) (UniProt Q96RI1). Nature of the test: qHTS assay to identify small molecule agonists of the farnesoid-X-receptor (FXR) signaling pathway (AID 743220; active = well fitted activation curve with a large enough effect in the signal ratio in the repeat runs, not every such curve was filed as active; the % refers to the signal ratio; also: % is scaled to controls: 0 for no effect and ±100 for the full control effect). The essentials: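 FXR-UAS-bla HEK 293T cells carrying a UAS-driven beta-lactamase reporter were plated for 5 h at 37C/5% CO2, then exposed to DMSO-dissolved Tox21 10K compounds for 16 h at 37C. A LiveBLAzer B/G FRET substrate was loaded for 2 h at room temperature before fluorescence reading.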

Test [14] has as its target Vitamin D3 receptor (Homo sapiens) (UniProt P11473). In words: qHTS assay to identify small molecule agonists of the vitamin D receptor (VDR) signaling pathway (AID 743222; calls by dose curve; also: % is scaled to controls: 0 for no effect and ±100 for the full control effect). The essentials: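 Agonist mode, beta-lactamase reporter: fluorescence from LiveBLAzer B/G FRET substrate (2 h, room temperature) read after 16 h compound treatment at 37 C of VDR-bla cells, which were pre-incubated 4 h after seeding.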

Test [15] is described as follows: qHTS assay to identify small molecule agonists of the vitamin D receptor (VDR) signaling pathway - cell viability counter screen (AID 743224). Also: nearly all actives have a fitted effect of over 50% in size. Also: potency is read from the fitted curve at half-maximal effect. The essentials:
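Counter screen run in the same wells as the VDR-bla reporter assay: CellTiter-Glo luminescence, 30 min at room temperature, after 16 h compound treatment at 37C of cells pre-plated for 4 h.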

Test [16] can be described thus: qHTS assay to identify small molecule agonists of the endoplasmic reticulum stress response signaling pathway - cell viability counter screen (AID 1159517; calls by dose curve). The essentials: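 Cytotoxicity of test compounds toward ESRE-bla HeLa cells was assessed after 5 hr exposure. The luminescent CellTiter-Glo signal was measured 30 min after reagent addition.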
Test [17] deals with Nuclear receptor ROR-gamma (Homo sapiens) (UniProt P51449). Nature of the test: qHTS assay to identify small molecule antagonists of the retinoid-related orphan receptor gamma (ROR-gamma) signaling pathway (AID 1159521; also: nearly all actives have a fitted effect of over 50% in size; also: potency is read from the fitted curve at half-maximal effect). The method, boiled down: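 CHO Tet-on RORγ, RORE-luc reporter. Cpd 2 h pre-incubation, then dox hyclate 1 uM final, 16 h, 37 C/5% CO2. ONE-Glo luminescence; decrease = antagonist.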

For test [18], the target named is Retinoic acid receptor RXR-alpha (Homo sapiens) (UniProt P19793). In words: qHTS assay to identify small molecule agonists of the RXR signaling pathway (AID 1159527; calls by dose curve; also: % is scaled to controls: 0 for no effect and ±100 for the full control effect; nearly all actives have a fitted effect of over 35% in size). The method, boiled down: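 Read-out: beta-lactamase FRET ratio (405 nm excitation, 460 and 530 nm emission) after 2 hr substrate loading at room temperature. Cells were RXR-alpha-UAS-bla HEK 293T treated with compounds for 16 hr in 2% charcoal-stripped FBS medium.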

For test [19], the target named is Vitamin D3 receptor (Homo sapiens) (UniProt P11473). In words: qHTS assay to identify small molecule antagonists of the vitamin D receptor (VDR) signaling pathway (AID 743223; active = well fitted inhibition curve with a large enough effect in the signal ratio in the repeat runs, not every such curve was filed as active; the % refers to the signal ratio; also: % is scaled to controls: 0 for no effect and ±100 for the full control effect). The method, boiled down:
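Antagonist mode uses 1alpha,25-dihydroxyvitamin D3 at 3 nM final as stimulus. VDR-bla cells receive compounds in DMSO, incubate 16 h at 37C, then a beta-lactamase FRET substrate for 2 h at room temperature before fluorescence measurement.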

Test [20] has as its target Peroxisome proliferator-activated receptor delta (Homo sapiens) (UniProt Q03181). In words: qHTS assay to identify small molecule antagonists of the peroxisome proliferator-activated receptor delta (PPARd) signaling pathway (AID 743215; active = well fitted inhibition curve with a large enough effect in the signal ratio in the repeat runs, not every such curve was filed as active; the % refers to the signal ratio). The method, boiled down: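 Agonist L165041 (300 nM final) added with compound to PPARd-bla HEK293H UAS-bla reporter cells; 17 h incubation at 37 C. Read-out: LiveBLAzer FRET substrate, 2 h at room temperature, fluorescence intensity.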

Where “and” joins values, the source holds several entries; their conditions need not be identical. Equal values may be shown once. Records with an inconclusive call do not appear. Some structures have more than one record in an assay (separate samples or runs), and their calls can disagree. Calls of active or inactive are those of the source. Unless noted, calls follow the shape of the dose curve; as a rule, active = well fitted curve in the direction sought with a large enough effect in the repeat runs; inconclusive = weak or mixed curves; inactive = no such curve, though single readings can be large; an effect the other way counts as inactive or inconclusive.

Chain of Peroxisome proliferator-activated receptor delta (Homo sapiens) (Q03181 whole entry, looked up): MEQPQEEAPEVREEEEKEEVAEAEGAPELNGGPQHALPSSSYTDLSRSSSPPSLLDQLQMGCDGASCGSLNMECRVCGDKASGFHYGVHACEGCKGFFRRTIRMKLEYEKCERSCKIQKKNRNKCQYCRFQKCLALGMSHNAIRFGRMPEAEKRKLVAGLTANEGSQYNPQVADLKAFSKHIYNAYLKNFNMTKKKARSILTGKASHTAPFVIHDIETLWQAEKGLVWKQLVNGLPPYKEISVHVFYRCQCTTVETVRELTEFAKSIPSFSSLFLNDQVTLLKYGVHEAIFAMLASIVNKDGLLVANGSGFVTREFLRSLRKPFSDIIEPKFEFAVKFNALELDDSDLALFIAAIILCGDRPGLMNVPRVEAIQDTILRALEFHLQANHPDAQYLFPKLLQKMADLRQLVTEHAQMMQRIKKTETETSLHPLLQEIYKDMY
Chain of Vitamin D3 receptor (Homo sapiens) (P11473 whole entry, looked up): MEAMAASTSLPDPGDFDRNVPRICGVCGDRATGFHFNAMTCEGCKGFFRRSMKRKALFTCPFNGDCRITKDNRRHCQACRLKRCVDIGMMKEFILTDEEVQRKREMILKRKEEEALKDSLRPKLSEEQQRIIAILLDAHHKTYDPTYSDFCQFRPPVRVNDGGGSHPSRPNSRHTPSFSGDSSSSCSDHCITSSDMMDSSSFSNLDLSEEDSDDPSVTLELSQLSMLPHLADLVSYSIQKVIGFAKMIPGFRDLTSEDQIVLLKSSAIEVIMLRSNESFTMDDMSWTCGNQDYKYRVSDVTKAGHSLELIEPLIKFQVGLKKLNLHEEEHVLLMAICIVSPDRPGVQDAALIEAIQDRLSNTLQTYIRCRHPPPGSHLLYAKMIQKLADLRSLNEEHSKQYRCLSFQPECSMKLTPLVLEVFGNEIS
Chain of Bile acid receptor (Homo sapiens) (Q96RI1 whole entry, looked up): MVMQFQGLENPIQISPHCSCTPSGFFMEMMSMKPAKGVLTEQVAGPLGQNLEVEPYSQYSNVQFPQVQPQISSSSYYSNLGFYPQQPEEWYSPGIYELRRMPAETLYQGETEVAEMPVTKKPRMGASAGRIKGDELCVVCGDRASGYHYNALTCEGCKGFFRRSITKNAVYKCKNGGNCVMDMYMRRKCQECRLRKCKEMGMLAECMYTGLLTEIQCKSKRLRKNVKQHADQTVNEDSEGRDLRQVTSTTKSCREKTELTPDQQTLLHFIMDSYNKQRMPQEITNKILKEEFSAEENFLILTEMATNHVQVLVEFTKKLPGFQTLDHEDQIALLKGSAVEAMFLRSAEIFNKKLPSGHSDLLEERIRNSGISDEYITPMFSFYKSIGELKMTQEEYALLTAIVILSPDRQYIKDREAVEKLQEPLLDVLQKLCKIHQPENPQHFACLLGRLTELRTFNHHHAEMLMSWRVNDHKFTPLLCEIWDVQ
Chain of Retinoic acid receptor RXR-alpha (Homo sapiens) (P19793 whole entry, looked up): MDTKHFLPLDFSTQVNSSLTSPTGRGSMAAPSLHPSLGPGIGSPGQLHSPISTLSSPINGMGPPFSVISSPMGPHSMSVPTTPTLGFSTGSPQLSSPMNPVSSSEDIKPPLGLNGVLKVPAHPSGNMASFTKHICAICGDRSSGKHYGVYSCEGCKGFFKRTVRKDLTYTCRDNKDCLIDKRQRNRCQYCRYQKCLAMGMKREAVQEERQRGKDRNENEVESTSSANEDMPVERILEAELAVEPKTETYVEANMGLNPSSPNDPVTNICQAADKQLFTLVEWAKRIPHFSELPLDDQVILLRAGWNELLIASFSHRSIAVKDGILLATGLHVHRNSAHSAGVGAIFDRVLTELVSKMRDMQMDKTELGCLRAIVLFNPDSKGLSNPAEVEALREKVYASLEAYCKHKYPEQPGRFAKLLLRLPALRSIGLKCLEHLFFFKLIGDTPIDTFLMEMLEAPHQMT

For `S=c1[nH]c2ccccc2s1`, the Potency entry in test [1], in test [2], in test [3], in [4], in test [5] and in test [6] was “inactive” in each case.
As to `NC(=NCCCCCCN=C(N)/N=C(\N)Nc1ccc(Cl)cc1)/N=C(\N)Nc1ccc(Cl)cc1`, the Potency in test [2] is 19.8 µM (active) [middle of 4 runs]; in test [3] it was 19.4 µM (active) and 43.4 µM (active); in test [7], 35.3 µM (active) [middle of 4 runs]; in test [9] it was 54 µM (active) and 54.2 µM (active) and inactive; in test [5] it was 34.3 µM (active) and inactive. Also, the call in [8] was inactive. Moreover, the Potency result in test [10] is “inactive”.
As for `CCCCCOC(=O)CCCC`, the Potency entry in [2], in test [11], in [12], in test [13], in test [3] and in test [14] was “inactive” throughout. Besides, the Potency entry in test [15], in [7], in test [16], in [9], in test [17] and in [5] was “inactive” in each case. Further, the Potency entry in [10], in [18] and in test [6] was “inactive” each time. Besides, the molecule was classed as inactive in test [8].
With `COc1ccc(CN2CCN(C(c3ccc(F)cc3)c3ccc(F)cc3)CC2)c(OC)c1OC`, the Potency is 23.7 µM (active) in [2]; 21.1 µM (active) in test [12]; 29.8 µM (active) in [3]; 29.8 µM (active) in test [15]; 16.9 µM (active) in test [7]; 15.1 µM (active) in test [4]. The values for the Potency in test [17] and in [6] were 23.7 µM (active) and 13.4 µM (active), respectively. In addition, the Potency entry in [14] was “inactive”.
`C[C@H]1[C@H]2CC[C@H]3[C@@H]4CC=C5C[C@@H](N(C)C)CC[C@]5(C)[C@H]4CC[C@]23CN1C`: the Potency result in test [2], in test [11], in test [12], in [13], in [3] and in test [14] was “inactive” each time. The Potency result in test [19], in test [15], in [7], in test [16], in test [9] and in test [17] was “inactive” each time. Further, the Potency entry in test [5], in test [10], in test [18] and in test [6] was “inactive” in each case. Besides, in test [8], the outcome was inactive.
As for `CCc1cc(Cc2cc(CC)c(N)c(CC)c2)cc(CC)c1N`, the Potency is 54.9 µM (active) in test [2]; 43.6 µM (active) in test [12]; 49 µM (active) in test [4]; 48.6 µM (active) in test [17]; 38.9 µM (active) in test [6]. The Potency entry in test [13], in test [3] and in [19] was “inactive” in each case.
For `CC[C@H](c1ccc(O)cc1)[C@@H](CC)c1ccc(O)cc1`, the Potency entry in test [1], in [2], in [20], in test [13], in [3] and in [14] was “inactive” in each case. Also, the Potency entry in test [15], in [16], in test [9] and in test [10] was “inactive” throughout. For the same molecule, in test [8], the outcome was inactive. For the same molecule, the Potency was 54.5 µM (active) and inactive in [17]; 54.9 µM (active) and inactive in [5]; 49 µM (active) in test [6].
On to `COC(=O)C1=C(C)NC(C)=C(C(=O)OCC(C)C)C1c1ccccc1[N+](=O)[O-]` (stereo not drawn), for which the Potency in test [2] is 21.9 µM (active) and inactive; in test [15], 27.5 µM (active); in [9] it was 43.3 µM (active) and inactive; in test [5], 24.5 µM (active) and inactive; in test [6] it was 49 µM (active) and inactive. Besides, the Potency result in test [12], in test [3], in test [7], in [16] and in [10] was “inactive” each time. Moreover, the call in test [8] was inactive.
